Screening results deposited in PubChem by National Center for Advancing Translational Sciences (NCATS).
MBNL1-CUG inh: blocks human MBNL1 binding to CUG repeat RNA; Q9NR56; TR-FRET MBNL1-His/biotin-(CUG)12 binding, 665/545 ratio; Potency, µM (top dose mostly 57.5 µM), without a hit: top-dose activity change, negative = inhibition, usual class: inhibitors; 280,000 compounds, 0.036% hits; AID 2675; active means well fitted inhibition curve with a large enough effect in the signal ratio, with a control signal flat, not every such curve was filed as active; inconclusive means small, poorly fitted or top-dose-only effect, or effect the other way, or a change in a side signal; inactive means no such curve, though single readings can be large or run the other way; the % refers to the signal ratio; further: on the % scale 0 is the no-effect control and ±100 the full control effect
Target sequence (Q9NR56 whole entry, looked up): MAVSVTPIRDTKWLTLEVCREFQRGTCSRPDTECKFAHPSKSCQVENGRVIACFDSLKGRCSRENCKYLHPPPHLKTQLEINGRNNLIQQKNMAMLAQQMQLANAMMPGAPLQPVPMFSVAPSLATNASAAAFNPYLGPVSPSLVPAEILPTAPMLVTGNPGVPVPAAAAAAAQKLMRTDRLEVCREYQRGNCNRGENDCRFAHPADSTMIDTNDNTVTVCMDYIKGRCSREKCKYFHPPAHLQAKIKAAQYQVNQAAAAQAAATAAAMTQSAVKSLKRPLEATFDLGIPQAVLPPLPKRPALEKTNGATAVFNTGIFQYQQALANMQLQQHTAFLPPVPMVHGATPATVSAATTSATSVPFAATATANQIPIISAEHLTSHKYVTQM
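TR-FRET between His-tagged MBNL1 and biotin-(CUG)12 RNA, detected with Tb anti-His antibody (0.055 ng/ul) and streptavidin-XL665 (5 nM), 60 min at room temperature. Compounds titrated 92 nM to 58 uM; 665/545 nm ratio normalized to buffer and complex controls.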
GRP78 ERSR act: induces the endoplasmic reticulum stress response in human glioma cells; U87-MG GRP78 promoter luciferase reporter, 16 h; Potency, µM, without a hit: at the highest dose activation, usual class: activators; 420,000 compounds, 0.02% hits; AID 602332; further: series mostly up to about 76 µM; % of control where 0% means no effect; nearly all actives have a fitted effect of over 35% in size
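Stably transfected U87-MG glioma cells carrying a GRP78-based luciferase sensor; 16 h compound incubation. Luminescence end-point read 10 min after Bright-Glo addition at room temperature.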
aSyn rescue: rescues yeast growth from alpha-synuclein toxicity. Yeast expressing alpha-synuclein, growth rescue, BacTiter-Glo, 24 h. Potency, µM (titrated, usually from 46.1 µM), for inactives: at the top dose growth rescue (activation), usual class: activators. 370,000 compounds, 0.14% hits; further: % of control where 0% means no effect; nearly all actives have a fitted effect of over 65% in size
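Rescue of yeast growth: cells expressing toxic alpha-synuclein, induced in galactose at OD600 0.02, incubated with compound 24 h at 30 C. ATP luminescence quantified growth; inhibitors of toxicity appear as activators.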
FUS yeast rescue: FUS proteinopathy suppression in yeast; S. cerevisiae FUS-expressing, growth rescue, OD600, 24 h; Potency, µM (series often up to 76.6 µM), actives largely listed as activators; 390,000 compounds, 0.24% hits;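 further: plate controls were DMSO vehicle for no effect and reference control for full effect; nearly all actives have a fitted effect of over 55% in size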
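S. cerevisiae expressing FUS from galactose induction served as the toxicity model. Growth after 24hr at 30C, read as absorbance at 600 nm, indicates suppression of toxicity; compounds dosed at several concentrations.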
Abeta yeast res: compounds reversing amyloid beta toxicity in yeast | Potency, µM (doses to about 46.1 µM), most hits filed as activators | yeast expressing A-beta42, growth rescue, OD600, 48 h; response scale: 0% DMSO, 100% iron-clioquinol control | 410,000 compounds, 0.063% hits; further: nearly all actives have a fitted effect of over 55% in size
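Yeast A-beta toxicity model in growth medium with pinned compounds, 48 h at 30 C; growth read as absorbance at 600 nm. Normalized to FeCl3/clioquinol equimolar mix (positive) and DMSO (negative).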
TDP-43 yeast inh: rescues yeast growth from TDP-43 toxicity. Potency, µM (series often up to 46.1 µM), for inactives: top-dose growth rescue (activation), actives largely listed as activators. 410,000 compounds, 1.8% hits. TDP-43 expressing yeast growth rescue, BacTiter-Glo, 24 h. AID 652104; further: % of control where 0% means no effect; nearly all actives have a fitted effect of over 50% in size
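Growth rescue of TDP-43-toxic yeast measured as ATP luminescence (BacTiter-Glo). Cells grown to mid-log in raffinose, induced in galactose at OD600=0.02, exposed to compound 24 hr at 30 deg C.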
* hit, by the source's call; i = inactive; ? = inconclusive; . = no result shown. Shown are actives, neighbours in structure and some others; about 2% of the full set was active somewhere. Unless noted, the call rests on the fitted dose curve; in most records, active means well fitted curve in the direction sought with a large enough effect; inconclusive means small, poorly fitted or top-dose-only effect, or another doubt; inactive means no such curve, though single readings can be large; an effect the other way counts as inactive or inconclusive. Potency means the concentration at half of the fitted maximal effect.

SMILES | MBNL1-CUG inh | GRP78 ERSR act | aSyn rescue | FUS yeast rescue | Abeta yeast res | TDP-43 yeast inh
Cc1ccc(NC(=O)c2ccc(Cn3cc(Br)cn3)o2)cc1 | -6% | -4% | -10% | i | i | 16µM*
Cc1ccsc1C(=O)Nc1cc(Cl)ccc1-n1cncn1 | . | 1% | 13% | i | i | 18µM*
COc1cc2c(NC3CCN(C)CC3)nc(N3CCCN(C)CC3)nc2cc1OCCCCN | . | -5% | ? | . | . | .
COc1ccc2c(c1OC)C(=O)NC(C)=C(C(=O)OC(C)(C)C)C2O (configuration not stated) | -18% | 1% | 16µM* | i | i | 16%
Cc1ccc(CC(=O)Nc2cccc(C)n2)cc1 | 1% | 3% | -2% | i | i | 1%
CCN(CC)c1ccc(/C=C(/C#N)c2nc3ccccc3[nH]2)c(OC(C)C)c1 | ? | -2% | -25% | ? | i | 13µM*
Cc1coc2cc3oc(=O)c(CCC(=O)N4CCCCC4)c(C)c3cc12 | . | -1% | . | i | i | 22µM*
CCOC(=O)CC[C@@H]1CC[C@]2(CCCN(C(=O)c3cccnc3)C2)O1 | . | . | . | i | . | .
O=[N+]([O-])c1ccc(Sc2nccn2Cc2ccccc2)c([N+](=O)[O-])c1 | ? | -1% | -7% | . | i | 14µM*
COCCCN=C(c1ccco1)n1c(=S)nc(-c2ccco2)n(CCCOC)c1=S | 2% | 5% | -27% | 28µM* | i | -16%
Cc1cc(Nc2cccc(Cl)c2C)n2nc(Cc3ccccc3)nc2n1 | . | 0% | . | i | i | 22µM*
c1ccc(C[n+]2csc3ccccc32)cc1 | -18% | 1% | -13% | i | i | ?
C#CCN1CCc2onc(-c3ccc(Br)cc3)c2C1=O | . | . | -2% | i | i | 35µM*
CO[C@H]1[C@H](NC(=O)c2ccncc2)c2ccccc2C12CCN(C(=O)c1ccoc1)CC2 | . | -2% | . | . | . | .
O=C(C[n+]1c(Cl)cc(Cl)c2ccccc21)c1ccccc1 | . | -3% | . | . | . | .
COc1ccc(-c2cc(NC=O)c3ncc(-c4cccc(OC)c4)n3c2)cc1 | . | 5% | -16% | i | i | 10µM*
COCC(=O)N1C[C@H]2CON(C)[C@H]2C[C@H]1c1cccc(-c2ccccc2OC)c1 | . | -1% | 0% | i | i | 0%
CCn1c2ccccc2c2cc([N+](=O)[O-])ccc21 | 6% | -2% | 11% | i | i | -23%
CC(C)CNC(=O)c1cn(C2CCN(Cc3nc4ccccc4s3)CC2)nn1 | . | -1% | . | . | . | .
N#CC(C(=O)OC1CCCCC1)c1nc2ccccc2nc1N1CCOCC1 (configuration not stated) | -9% | -5% | -4% | i | i | -5%
COc1ccc(-c2nc3cc(C)ccc3cc2CN(C(=O)c2csc(C)n2)C2CC2)cc1OC | . | 1% | . | . | . | .
O=[N+]([O-])c1ccc(O)c(/C=N/Nc2ncnc3c2cnn3-c2ccccc2)c1 | -9% | ? | 4% | i | i | 7.9µM*
O=C(COc1ccc(C(=O)c2ccc(F)cc2)cc1)NCc1ccc(F)cc1 | -9% | -7% | 7% | . | i | 20µM*
Nc1ccc(/C=C/c2nc3ccccc3s2)cc1 | . | 2% | 13µM* | . | . | .
COc1ccc(Cc2c(-c3ccccc3)nc3c4ccccc4ccn23)c(C)c1 | . | 2% | 17% | i | i | 11µM*
SMILES | MBNL1-CUG inh | GRP78 ERSR act | aSyn rescue | FUS yeast rescue | Abeta yeast res | TDP-43 yeast inh
CCCc1cc(=O)oc2cc(OCC(=O)N(C)C)c(Cl)cc12 | -7% | 0% | -1% | i | i | -5%
CCOC(=O)Cc1c(-c2cccc(Br)c2)nc2c3ccccc3ccn12 | . | . | 8% | i | i | 22µM*
Cc1c(C(=O)NCc2ccccc2Cl)sc2nc3n(c(=O)c12)CCCCC3 | . | -1% | . | ? | i | 35µM*
CCN(CC)C(=S)Nc1ccc(OC)cc1 | -6% | -1% | 0% | . | i | 13%
COc1ccc(-c2onc(C)c2-c2cscn2)c(O)c1 | -2% | -4% | -8% | i | i | 8%
CC(=O)Nc1cccc(C(=O)OCc2ccccc2)c1 | -11% | 5% | -7% | i | i | 13µM*
